One test concerns Es-2. Briefly: Primary qHTS to identify gynecologic anti-cancer compounds using libraries of approved drugs and bioactive compounds (AID 1345084). Further: nearly all actives have a fitted effect of over 55% in size. Further: potency means the concentration at half of the fitted maximal effect. Conditions: Gynecologic cancer cell panel viability, ATPlite luminescence, 48 h; series mostly up to 57.5 µM. The method in brief:
(§1)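 In this quantitative HTS, cell killing is estimated from loss of ATP-dependent luciferase light. Cells see five compound concentrations over a 48 h exposure.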

The test system of another test is HeLa. Described as above. The note with it: Gynecologic cancer cell panel viability, ATPlite luminescence, 48 h; series mostly up to 57.5 µM. The method in brief: as §1
In a further test the test system is Hek293T. Described as above. Conditions: Gynecologic cancer cell panel viability, ATPlite luminescence, 48 h, control line for the selectivity index; series mostly up to 57.5 µM. The method in brief: as §1
On the technique in general: ATP-based viability assays read luminescence as a measure of living cells.

The next test relates to JEG-3. The test is described as above. The note with it: Gynecologic cancer cell panel viability, ATPlite luminescence, 48 h; series mostly up to 57.5 µM. The method in brief:
as §1

The next test concerns OV90. The description is as above. The note with it: Gynecologic cancer cell panel viability, ATPlite luminescence, 48 h; series mostly up to 57.5 µM. The method in brief:
as §1

In the next test the test system is PA-1. The description is as above. The note with it: Gynecologic cancer cell panel viability, ATPlite luminescence, 48 h; series mostly up to 57.5 µM. The method in brief:
as §1

The next test has as its system SKOV3. Described as above. Conditions: Gynecologic cancer cell panel viability, ATPlite luminescence, 48 h; series mostly up to 57.5 µM. The method in brief: as §1
For a further test, the system named is Tov-21-G. The description is as above. The note with it: Gynecologic cancer cell panel viability, ATPlite luminescence, 48 h; series mostly up to 57.5 µM. The method in brief:
as §1

A further test has as its system Tov112D. The test is described as above. The note with it: Gynecologic cancer cell panel viability, ATPlite luminescence, 48 h; series mostly up to 57.5 µM. The method in brief: as §1
Test [1] in a line: Drug repurposing screens with cells derived from glioblastoma tumor samples (AID 1345199). Further: nearly all actives have a fitted effect of over 40% in size. Conditions: GBM patient neurospheres viability, ATP luminescence, 48 h. The method in brief:
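Four patient lines of CD133+ GBM neurospheres were screened at several concentrations; hits were retested in those lines plus three slower-growing GBM lines, using 48-hour treatment and ATP-based viability.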

[2] abbreviates: at 45.9 µM (top of the series), tumour line B.
Setting [3] is: at 45.9 µM (top of the series), tumour line D.
The mark [4] stands for this setting: at 46 µM (top of the series), tumour line A.
Setting [5] is: at 46.1 µM (top of the series), tumour line C.

Structures are written as SMILES. “And” between values parts separate entries of the source, which are not always exact repeats. Identical values can stand only once. Results filed as inconclusive are left out. Some structures have more than one record in an assay (separate samples or runs), and their calls can disagree. The source made the active and inactive calls. The call rests on the fitted dose curve; in most records, active means well fitted curve in the direction sought with a large enough effect; inconclusive means small, poorly fitted or top-dose-only effect, or another doubt; inactive means no such curve, though single readings can be large; an effect the other way counts as inactive or inconclusive.
On the % scale 0 is the no-effect control and ±100 the full control effect.

In the case of `CCOC(=O)C1=C(N)Oc2ccc(Br)cc2C1C(C#N)C(=O)OCC` (stereo not drawn), the Potency result in the test with Es-2, in the test on HeLa, with Hek293T, in the test with JEG-3, in the test on OV90 and with PA-1 was “inactive” throughout. Further, the Potency entry in the test with SKOV3, with Tov-21-G and in the test on Tov112D was “inactive” throughout.
As to `CN(C)c1cc(NC(=O)CNC(C)(C)C)c(O)c2c1C[C@@H]1C[C@H]3[C@H](N(C)C)C(=O)C(C(N)=O)=C(O)[C@@]3(O)C(=O)C1=C2O`, the Potency entry in the test on Es-2, with HeLa, in the test with Hek293T, in the test on JEG-3, with OV90 and in the test on PA-1 was “inactive” throughout. In addition, the Potency entry in the test on SKOV3, in the test with Tov-21-G and in the test on Tov112D was “inactive” each time. Further, the activity, negative = cell killing in test [1] (setting [2]) was 8.46% (inactive); in test [1] (setting [3]), 6.87% (inactive); in test [1] (setting [4]), -27.8% (inactive); in [1] (setting [5]), 0.651% (inactive).
As for `CC(C)[C@H](CO)Nc1nc(Nc2ccc(C(=O)O)c(Cl)c2)c2ncn(C(C)C)c2n1`, the Potency result in the test on Es-2, in the test with HeLa, with Hek293T, in the test on JEG-3, in the test with OV90 and with PA-1 was “inactive” each time. Also, the Potency entry in the test with SKOV3, in the test with Tov-21-G and in the test on Tov112D was “inactive” in each case.
Regarding `CNC(=O)c1ccc2cc(C3(O)CCn4cncc43)ccc2c1` (stereo not drawn), the Potency entry in the test on Es-2, in the test on HeLa, in the test on Hek293T, in the test on JEG-3, in the test on OV90 and in the test on PA-1 was “inactive” in each case. Further, the Potency result in the test with SKOV3, in the test with Tov-21-G and in the test with Tov112D was “inactive” each time.
On to `O=C(Nc1ccccc1-c1cn2c(CN3CCNCC3)csc2n1)c1cnc2ccccc2n1`, for which the Potency entry with Es-2, in the test with HeLa, in the test with Hek293T, in the test on JEG-3, in the test on OV90 and in the test with PA-1 was “inactive” each time. Moreover, the Potency result in the test on SKOV3, with Tov-21-G and in the test on Tov112D was “inactive” each time.
With `O=C1NCC2(CCN(CCc3ccccc3)CC2)O1`, the Potency entry with Es-2, in the test on HeLa, in the test with Hek293T, with JEG-3, in the test with OV90 and in the test with PA-1 was “inactive” in each case. Moreover, the Potency result in the test with SKOV3, with Tov-21-G and in the test on Tov112D was “inactive” each time. Further, the activity, negative = cell killing in [1] (setting [2]) is -4.5% (inactive); in test [1] (setting [3]), -9.33% (inactive); in test [1] (setting [5]) it was -12.7% (inactive).
On to `O=C(O)c1cc(-c2ccccc2)nc2ccccc12`, for which the Potency entry in the test on Es-2, with Hek293T, in the test on JEG-3, with OV90, in the test on PA-1 and in the test on Tov-21-G was “inactive” each time. For the same compound, in the test with Tov112D, the Potency entry is “inactive”. Further, the Potency was 50.1 µM (active) and inactive in the test with HeLa; 28.2 µM (active) and inactive in the test on SKOV3. Also, the activity, negative = cell killing in test [1] (setting [2]) was -26% (inactive); in [1] (setting [3]), -24.8% (inactive); in test [1] (setting [5]), -23% (inactive).
As for `COC(=O)[C@@H]1[C@H]2C[C@H]3c4[nH]c5ccccc5c4CCN3C[C@@H]2CC[C@@H]1O`, the Potency result in the test with Es-2, with HeLa, in the test with Hek293T, in the test with JEG-3, in the test on OV90 and in the test with PA-1 was “inactive” in each case. The Potency entry in the test on SKOV3, in the test with Tov-21-G and in the test on Tov112D was “inactive” each time. Moreover, the values for the activity, negative = cell killing in [1] (setting [2]), in [1] (setting [3]) and in test [1] (setting [5]) were 3.23% (inactive), 3.82% (inactive) and -7.31% (inactive), respectively.
Take `CC(C)NCC(O)COc1cccc2[nH]ccc12` (stereo not drawn): the Potency result with Es-2, with HeLa, in the test on Hek293T, with JEG-3, with OV90 and in the test with PA-1 was “inactive” throughout. In addition, the Potency entry with SKOV3, with Tov-21-G and in the test on Tov112D was “inactive” each time. Besides, the activity, negative = cell killing in test [1] (setting [2]) was -5.39% (inactive); in test [1] (setting [3]), -14.8% (inactive); in test [1] (setting [4]), -24.6% (inactive); in test [1] (setting [5]) it was 1.52% (inactive).
Consider `COc1ccccc1N1CCN(CCCNc2cc(=O)n(C)c(=O)n2C)CC1`, for which the Potency result in the test on Es-2, with HeLa, in the test with Hek293T, in the test with JEG-3, in the test with OV90 and in the test on PA-1 was “inactive” throughout. Also, the Potency entry in the test on SKOV3, in the test with Tov-21-G and with Tov112D was “inactive” each time. In addition, the activity, negative = cell killing was -12.1% (inactive) and -4.13% (inactive) in [1] (setting [2]); 1.29% (inactive) and -19.7% (inactive) in test [1] (setting [3]); -30.8% (inactive) in [1] (setting [4]); -17.7% (inactive) and -6.4% (inactive) in [1] (setting [5]).
Consider `O=C(CCN1CCN(C(=O)OCc2cc(Cl)cc(Cl)c2)CC1)c1ccc2[nH]c(=O)oc2c1`, for which the Potency entry with Es-2, with HeLa, in the test with Hek293T, in the test on JEG-3, in the test on OV90 and in the test on PA-1 was “inactive” throughout. The Potency entry in the test on SKOV3, in the test on Tov-21-G and with Tov112D was “inactive” each time.
Regarding `CC(C)(C)c1cc(C(=O)O)c(NC(=O)Nc2ccc3[nH]ncc3c2)s1`, the Potency entry in the test with Es-2, in the test with HeLa, with Hek293T, in the test on JEG-3, in the test with OV90 and in the test on PA-1 was “inactive” each time. Further, the Potency result with SKOV3, with Tov-21-G and with Tov112D was “inactive” in each case.
With `O=C(NC1CCOCC1)c1ccc(-c2cc(-c3cn[nH]c3-c3ccccn3)ccn2)cc1`, the Potency result in the test on Es-2, in the test with HeLa, with Hek293T, with JEG-3, in the test with OV90 and in the test with PA-1 was “inactive” each time. The Potency result in the test on SKOV3, in the test with Tov-21-G and with Tov112D was “inactive” each time.
For the compound `CC(=O)N[C@@H](CS)C(=O)O`, the Potency entry with Es-2, with HeLa, in the test with Hek293T, in the test with JEG-3, in the test on OV90 and in the test on PA-1 was “inactive” each time. In addition, the Potency entry in the test with SKOV3, in the test with Tov-21-G and with Tov112D was “inactive” in each case. Besides, the activity, negative = cell killing was -7.88% (inactive) in [1] (setting [2]), -1.21% (inactive) in test [1] (setting [3]), -28.2% (inactive) in [1] (setting [4]) and -14.2% (inactive) in test [1] (setting [5]).
As to `CCCCC1C(=O)N(c2ccccc2)N(c2ccccc2)C1=O`, the Potency entry in the test on Es-2, with HeLa, in the test on Hek293T, in the test with JEG-3, with OV90 and in the test on PA-1 was “inactive” throughout. Also, the Potency result in the test with SKOV3, in the test on Tov-21-G and in the test on Tov112D was “inactive” in each case. Further, the activity, negative = cell killing in [1] (setting [2]) is -14.3% (inactive) and -18.7% (inactive); in test [1] (setting [3]) it was -13.1% (inactive) and -6.92% (inactive); in test [1] (setting [5]), 4.16% (inactive) and -25.1% (inactive).

Source of the values: PubChem BioAssay (NCATS).
